# The supplement of paper PMC12808144
# Unmarked numbers belong to inactive results.
# Tested on: Mel-DCC-11-R
# Test: cell viability relative to DMSO control (fraction of DMSO control); higher = less cytotoxic, active = 0.8 or less
# Conditions: 1 µM; 120 h; vemurafenib co-treatment 8 µM
# Method in brief: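 Cells in 40 µl per well went into 384-well plates pre-spotted acoustically with a TargetMol library of 315 approved anti-cancer drugs, each at 1 µM in duplicate, for 120 h. Seeding was 2500/well for NHEM-hTERT immortalized melanocytes and 1500/well for patient-derived Mel-DCC-11 and its resistant subline Mel-DCC-11-R, which was run alone and with 8 µM of its selecting drug. Luminescence was read with ATPlite 1step. Viability was normalised to vehicle-treated controls and averaged over duplicates.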
row,SMILES,cell viability
1,CC1(C)[C@@H](O[C@H]2O[C@H](C(=O)O)[C@@H](O)[C@H](O)[C@H]2OC2O[C@H](C(=O)O)[C@@H](O)[C@H](O)[C@H]2O)CC[C@]2(C)[C@H]3C(=O)C=C4[C@@H]5C[C@@](C)(C(=O)O)CC[C@]5(C)CC[C@@]4(C)[C@]3(C)CC[C@@H]12 (stereo partly drawn) [Glycyrrhizin],1.19
2,COC(=O)c1ccc2c(c1)NC(=O)/C2=C(\Nc1ccc(N(C)C(=O)CN2CCN(C)CC2)cc1)c1ccccc1 [Nintedanib],0.803
3,COC(=O)C[C@](O)(CCCC(C)(C)O)C(=O)O[C@@H]1C(OC)=CC23CCCN2CCc2cc4c(cc2[C@H]13)OCO4 (stereo partly drawn) [Homoharringtonine],0.0543 (active)
4,CCCCCCNC(=O)n1cc(F)c(=O)[nH]c1=O [Carmofur],1.06
5,COc1cc([C@@H]2c3cc4c(cc3[C@@H](O[C@@H]3O[C@@H]5CO[C@@H](c6cccs6)O[C@H]5[C@H](O)[C@H]3O)[C@H]3COC(=O)[C@H]23)OCO4)cc(OC)c1O [Teniposide],0.638 (active)
6,C=CC(=O)Nc1cccc(Nc2nc(Nc3ccc(N4CCN(C(C)=O)CC4)cc3OC)ncc2C(F)(F)F)c1 [Rociletinib],0.836
7,CO[C@@]12[C@H](COC(N)=O)C3=C(C(=O)C(C)=C(N)C3=O)N1C[C@@H]1N[C@@H]12 [Mitomycin C],0.859
8,COC(=O)C1=C(C)NC(C)=C(C(=O)OC)C1c1ccccc1[N+](=O)[O-] [Nifedipine],1.18
